Results as given in the supplement of paper PMC8975748.
Where a name gives a salt, the structure may show the parent alone.

Test system: Saccharomyces cerevisiae BY4741 SeMeCo community
Test: z-score of subpopulation abundance vs DMSO median, subpopulation auxotrophic for HUM; higher = larger share of this subpopulation than in DMSO controls
Settings: 10 µM; 24 h; SM minimal medium; subpopulation (auxotrophy): HUM
Method: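 Fluorescent four-plasmid SeMeCo (self-establishing metabolically cooperating S. cerevisiae BY4741 community; plasmids pH-mRuby2, pL-mWasabi, pU-eCFP, pM-TagRFP657) was grown 24 h in minimal SM medium with each Selleck FDA-approved drug at 10 µM in 384-well plates. Cells were fixed and imaged by high-content confocal microscopy. For each auxotrophic subpopulation (and the prototroph), a z-score gives the deviation from the DMSO vehicle-control population median.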

Row | Structure (SMILES) | z-score of subpopulation abundance
1 | O=[N+]([O-])c1ccc(O)c2ncccc12 [Nitroxoline] | 19.7
2 | CN1CCCN=C1/C=C/c1cccs1 [Pyrantel Pamoate] | -0.34
3 | CN(C/C=C/C#CC(C)(C)C)Cc1cccc2ccccc12 [Terbinafine HCl] | 1.65
4 | C[C@H]1COc2c(C3(N)CC3)c(F)cc3c(=O)c(C(=O)O)cn1c23 [Pazufloxacin mesylate] | -0.08
5 | CCC1=C(C)CN(C(=O)NCCc2ccc(S(=O)(=O)NC(=O)N[C@H]3CC[C@H](C)CC3)cc2)C1=O [Glimepiride] | 0.42
6 | COc1cc(NS(=O)(=O)c2ccc(N)cc2)ncn1 [Sulfamonomethoxine] | 0.06
7 | COCCCN1CCC(NC(=O)c2cc(Cl)c(N)c3c2OCC3)CC1 [Prucalopride] | 0.36
8 | C[C@]12CC[C@@H]3c4ccc(O)cc4C[C@@H](CCCCCCCCC[S+]([O-])CCCC(F)(F)C(F)(F)F)[C@H]3[C@@H]1CC[C@@H]2O (stereo not given in full) [Fulvestrant] | 1.23
9 | Clc1ccc(COC(Cn2ccnc2)c2ccc(Cl)cc2Cl)c(Cl)c1 (stereo not given) [Miconazole Nitrate] | 6.7
10 | COC(=O)C1=C(C)NC(C)=C(C(=O)OC(C)(C)CN(C)CCC(c2ccccc2)c2ccccc2)C1c1cccc([N+](=O)[O-])c1 (stereo not given) [Lercanidipine hydrochloride] | 0.37
11 | CC[C@H](C)C(=O)O[C@H]1C[C@H](O)C=C2C=C[C@H](C)[C@H](CC[C@@H](O)C[C@@H](O)CC(=O)O)[C@H]21 [Pravastatin sodium] | -0.32
12 | CN(C)CCCC1(c2ccc(F)cc2)OCc2cc(C#N)ccc21 (stereo not given) [Citalopram HBr] | 0.08
13 | COc1nc2ccc(Br)cc2cc1[C@@H](c1ccccc1)[C@@](O)(CCN(C)C)c1cccc2ccccc12 [Bedaquiline fumarate] | 1.74
14 | C[C@]12CCC3=C4CCC(=O)C=C4CC[C@H]3[C@@H]1CC[C@@]2(O)CC#N [Dienogest] | -0.51
15 | CC(C)(C)C(=O)OCOC(=O)[C@@H]1N2C(=O)[C@@H](/N=C/N3CCCCCC3)[C@H]2SC1(C)C [Pivmecillinam hydrochloride] | -0.16
16 | C[N+](C)(C)CCO.[Cl-] [Choline Chloride] | -0.76
17 | OC(c1ccccc1)(c1ccccc1)C12CC[N+](CCOCc3ccccc3)(CC1)CC2 [Umeclidinium bromide] | -0.43
18 | CCCCCCCCCCCCCCCC[N+](C)(C)C [Cetrimonium Bromide (CTAB)] | 34.1
19 | NC(=O)OCC(COC(N)=O)c1ccccc1 [Felbamate] | -0.71
20 | O=C(O)Cc1ccccc1Nc1c(Cl)cccc1Cl [Diclofenac Sodium] | -1.27

Row | Structure (SMILES) | z-score of subpopulation abundance
21 | CC[C@H]1OC(=O)C[C@@H](O)[C@H](C)[C@@H](O[C@@H]2O[C@H](C)[C@@H](O[C@H]3C[C@@](C)(O)[C@@H](O)[C@H](C)O3)[C@H](N(C)C)[C@H]2O)[C@@H](CC=O)C[C@@H](C)C(=O)/C=C/C(C)=C/[C@@H]1CO[C@@H]1O[C@H](C)[C@@H](O)[C@@H](OC)[C@H]1OC [Tylosin] | 1.06
22 | C[C@H](NCc1ccc(OCc2cccc(F)c2)cc1)C(N)=O [Safinamide] | -0.17
23 | Cc1c(OCC(F)(F)F)ccnc1C[S+]([O-])c1nc2ccccc2[nH]1 (stereo not given) [Lansoprazole] | -0.3
24 | CCCN1CCCC[C@H]1C(=O)Nc1c(C)cccc1C [Ropivacaine HCl] | -0.03
25 | C1N2CN3CN1CN(C2)C3 [Methenamine] | 0.39
26 | Nc1ccc(S(=O)(=O)Nc2nccs2)cc1 [Sulfathiazole] | 0.33
27 | CCCc1nc(C)c2c(=O)nc(-c3cc(S(=O)(=O)N4CCN(CC)CC4)ccc3OCC)[nH]n12 [Vardenafil HCl Trihydrate] | 0.81
28 | Cc1ccc(-c2ncc(Cl)cc2-c2ccc(S(C)(=O)=O)cc2)cn1 [Etoricoxib] | -0.71
29 | CCCCCCCCN=c1ccn(CCCCCCCCCCn2ccc(=NCCCCCCCC)cc2)cc1 [Octenidine Dihydrochloride] | 26.9
30 | Cc1nccn1CC1CCc2c(c3ccccc3n2C)C1=O (stereo not given) [Ondansetron HCl] | -0.03
31 | NCC[C@H](O)C(=O)N[C@@H]1C[C@H](N)[C@@H](O[C@H]2O[C@H](CN)[C@@H](O)[C@H](O)[C@H]2O)[C@H](O)[C@H]1O[C@H]1O[C@H](CO)[C@@H](O)[C@H](N)[C@H]1O [Amikacin hydrate] | -0.33
32 | CCOC(=O)c1c(CSc2ccccc2)n(C)c2cc(Br)c(O)c(CN(C)C)c12 [Arbidol HCl] | 0.09
33 | O=C(Nc1cc(Cl)cc(Cl)c1O)c1c(O)c(Cl)cc(Cl)c1Cl [Oxyclozanide] | -0.71
34 | CC[N+](CC)(CC)CC [Tetraethylammonium bromide] | -0.37
35 | COc1cc2c(cc1OC)C(=O)C(CC1CCN(Cc3ccccc3)CC1)C2 (stereo not given) [Donepezil] | -0.13
36 | CSCC1CN(/N=C/c2ccc([N+](=O)[O-])o2)C(=O)O1 (stereo not given) [Nifuratel] | -2.83
37 | C[C@](N)(Cc1ccc(O)c(O)c1)C(=O)O [Methyldopa] | -0.27
38 | CCCCCCCCCCCCCCCCOP(=O)([O-])OCC[N+](C)(C)C [Miltefosine] | 142
39 | COCCCC/C(=N\OCCN)c1ccc(C(F)(F)F)cc1 [Fluvoxamine maleate] | 0.06
40 | COc1ccc2cc3[n+](cc2c1OC)CCc1cc2c(cc1-3)OCO2 [Berberine chloride] | -0.38
